Experiment [1] addresses Bile acid receptor (Homo sapiens) (UniProt Q96RI1). Description: qHTS assay to identify small molecule agonists of the farnesoid-X-receptor (FXR) signaling pathway (AID 743220; active means well fitted activation curve with a large enough effect in the signal ratio in the repeat runs, not every such curve was filed as active; the % refers to the signal ratio; further: on the % scale 0 is the no-effect control and ±100 the full control effect). An outline of the steps: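 FXR-UAS-bla HEK 293T cells carrying a UAS-driven beta-lactamase reporter were plated for 5 h at 37C/5% CO2, then exposed to DMSO-dissolved Tox21 10K compounds for 16 h at 37C. A LiveBLAzer B/G FRET substrate was loaded for 2 h at room temperature before fluorescence reading.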

The nature of experiment [2]: qHTS assay for small molecule disruptors of the mitochondrial membrane potential - cell viability (AID 720634; calls by dose curve;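 further: human HepG2 liver cancer cells; series mostly up to about 83 µM; on the % scale 0 is the no-effect control and ±100 the full control effect; nearly all actives have a fitted effect of over 20% in size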). A digest of the protocol: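 Cytotoxicity was quantified from ATP content by CellTiter-Glo luminescence in the same wells as the MMP dye read-out. HepG2 (2,000 cells/well) were plated overnight and exposed to compounds for 1 hr at 37 C.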
Experiment [3] can be described thus: qHTS assay to identify small molecule antagonists of the glucocorticoid receptor (GR) signaling pathway - cell viability counter screen (AID 720693). Further: nearly all actives have a fitted effect of over 55% in size. Further: potency means the concentration at half of the fitted maximal effect.
Experiment [4] in a line: qHTS assay to identify small molecule that activate the aryl hydrocarbon receptor (AhR) signaling pathway - cell viability counter screen (AID 743086). Further: nearly all actives have a fitted effect of over 45% in size. Further: potency means the concentration at half of the fitted maximal effect. A digest of the protocol: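 HepG2-AhR-luc (HG2L7.5c1) cells, 4000/well, were preincubated 5 h at 37C, exposed to compound in qHTS format for 24 hr at 37C, then given CellTiter-Fluor for 30 min; viability was read as fluorescence in the reporter wells.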

Experiment [5] in a line: qHTS assay to identify small molecule antagonists of the peroxisome proliferator-activated receptor gamma (PPARg) signaling pathway - cell viability counter screen (AID 743194). Further: potency means the concentration at half of the fitted maximal effect; nearly all actives have a fitted effect of over 55% in size. The settings on record: Potency: co-treated with 50 nM rosiglitazone unless noted. An outline of the steps:
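PPARg-UAS-bla HEK293H cells were plated, rested 5 h at 37 C, then treated with compounds plus rosiglitazone (50 nM final) for 17 h at 37 C; viability was then read by CellTiter-Glo luminescence after 30 min at room temperature.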

The nature of experiment [6]: qHTS assay for small molecule activators of the heat shock response signaling pathway - cell viability counter screen (AID 743209). Further: nearly all actives have a fitted effect of over 50% in size. Further: potency means the concentration at half of the fitted maximal effect. An outline of the steps: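 Cytotoxicity counter screen run in the same wells as the heat-shock bla reporter assay: HeLa HSE-bla cells, 5 h compound exposure at 37 C, viability read by CellTiter-Glo luminescence.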
Experiment [7] in a line: qHTS assay to identify small molecule antagonists of the vitamin D receptor (VDR) signaling pathway - cell viability counter screen (AID 743225). Further: nearly all actives have a fitted effect of over 50% in size. Further: potency means the concentration at half of the fitted maximal effect. A digest of the protocol:
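Cytotoxicity counter screen read by CellTiter-Glo luminescence (30 min, room temperature) in the same wells as the VDR-bla antagonist readout. HEK 293T VDR-UAS-bla cells had 16 h at 37C with compound and 3 nM (final) 1-alpha,25-dihydroxyvitamin D3, then 2 h with FRET substrate.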

The target in experiment [8] is Peroxisome proliferator-activated receptor delta (Homo sapiens) (UniProt Q03181). Put plainly: qHTS assay to identify small molecule antagonists of the peroxisome proliferator-activated receptor delta (PPARd) signaling pathway (AID 743215; active means well fitted inhibition curve with a large enough effect in the signal ratio in the repeat runs, not every such curve was filed as active; the % refers to the signal ratio;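 further: cells stimulated with agonist L165041 at 300 nM final during compound exposure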; further: potency means the concentration at half of the fitted maximal effect). An outline of the steps:
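Agonist L165041 (300 nM final) added with compound to PPARd-bla HEK293H UAS-bla reporter cells; 17 h incubation at 37 C. Read-out: LiveBLAzer FRET substrate, 2 h at room temperature, fluorescence intensity.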

Experiment [9] in a line: qHTS assay for small molecules that induce genotoxicity in human embryonic kidney cells expressing luciferase-tagged ATAD5 - cell viability (AID 651634; calls by dose curve; further: nearly all actives have a fitted effect of over 25% in size; further: potency means the concentration at half of the fitted maximal effect). An outline of the steps: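 Cytotoxicity counter-readout: after 15.5 hr compound treatment at 37C, live-cell protease activity in ATAD5-luciferase HEK293T cells measured by CellTiter-Fluor fluorescence, 30 min development at 37C.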

Experiment [10] concerns the target Glucocorticoid receptor (Homo sapiens) (UniProt P04150). Put plainly: qHTS assay to identify small molecule agonists of the glucocorticoid receptor (GR) signaling pathway (AID 720691; active means well fitted activation curve with a large enough effect in the signal ratio in the repeat runs, not every such curve was filed as active; the % refers to the signal ratio; further: on the % scale 0 is the no-effect control and ±100 the full control effect). An outline of the steps: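 Agonist-mode qHTS in HeLa cells stably expressing a glucocorticoid-response-element beta-lactamase reporter. Fluorescence intensity read with FRET substrate (2 h, room temperature) after 18 h compound treatment at 37 C.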

For experiment [11], the target named is Androgen receptor (Homo sapiens) (UniProt P10275). Description: qHTS assay to identify small molecule agonists of the androgen receptor (AR) signaling pathway using the MDA cell line (AID 743040; further: on the % scale 0 is the no-effect control and ±100 the full control effect; nearly all actives have a fitted effect of over 20% in size). An outline of the steps: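 Agonist activity is measured as luciferase luminescence in human MDA-kb2 cells whose MMTV reporter responds to both AR and GR. Compounds in DMSO incubate 16 h at 37C, 0% CO2, and ONE-Glo is read after 30 min.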
Androgen receptor (Homo sapiens), sequence (P10275 whole entry, looked up): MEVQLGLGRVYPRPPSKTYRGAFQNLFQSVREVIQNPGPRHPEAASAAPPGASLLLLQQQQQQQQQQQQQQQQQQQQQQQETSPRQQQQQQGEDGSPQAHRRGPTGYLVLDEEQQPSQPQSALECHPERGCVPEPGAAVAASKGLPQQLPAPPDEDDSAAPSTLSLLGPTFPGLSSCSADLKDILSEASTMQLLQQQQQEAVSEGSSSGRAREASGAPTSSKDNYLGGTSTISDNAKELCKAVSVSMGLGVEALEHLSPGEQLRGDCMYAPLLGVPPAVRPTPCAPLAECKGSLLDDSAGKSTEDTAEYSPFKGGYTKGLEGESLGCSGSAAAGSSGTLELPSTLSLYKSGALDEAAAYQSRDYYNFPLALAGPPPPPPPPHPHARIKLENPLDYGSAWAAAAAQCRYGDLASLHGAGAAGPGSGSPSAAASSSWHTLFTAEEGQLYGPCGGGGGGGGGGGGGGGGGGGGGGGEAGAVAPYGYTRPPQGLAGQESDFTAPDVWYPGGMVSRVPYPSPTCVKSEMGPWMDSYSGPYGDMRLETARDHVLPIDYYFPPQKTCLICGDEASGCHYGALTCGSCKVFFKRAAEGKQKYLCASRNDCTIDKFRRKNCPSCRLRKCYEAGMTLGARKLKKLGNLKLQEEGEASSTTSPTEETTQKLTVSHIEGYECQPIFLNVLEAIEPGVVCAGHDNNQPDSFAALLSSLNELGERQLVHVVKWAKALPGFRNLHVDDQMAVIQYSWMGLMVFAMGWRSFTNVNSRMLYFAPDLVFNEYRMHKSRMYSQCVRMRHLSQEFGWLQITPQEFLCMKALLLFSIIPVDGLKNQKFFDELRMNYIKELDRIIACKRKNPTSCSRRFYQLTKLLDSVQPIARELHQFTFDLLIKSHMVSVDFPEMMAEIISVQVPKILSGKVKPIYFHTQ

The test system of experiment [12] is thyroid hormone receptor (rat, GH3 cells). Put plainly: qHTS assay to identify small molecule agonists of the thyroid receptor (TR) signaling pathway (AID 743066; calls by dose curve; further: on the % scale 0 is the no-effect control and ±100 the full control effect).
For experiment [13], the target named is Vitamin D3 receptor (Homo sapiens) (UniProt P11473). Put plainly: qHTS assay to identify small molecule agonists of the vitamin D receptor (VDR) signaling pathway (AID 743222; calls by dose curve; further: on the % scale 0 is the no-effect control and ±100 the full control effect). A digest of the protocol:
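Agonist mode, beta-lactamase reporter: fluorescence from LiveBLAzer B/G FRET substrate (2 h, room temperature) read after 16 h compound treatment at 37 C of VDR-bla cells, which were pre-incubated 4 h after seeding.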

Experiment [14] in a line: qHTS assay to identify small molecule antagonists of the estrogen receptor alpha (ER-alpha) signaling pathway using the BG1 cell line (AID 743080; calls by dose curve;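 further: BG1 cells stimulated with 17beta-estradiol alongside compound; nearly all actives have a fitted effect of over 25% in size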; further: potency means the concentration at half of the fitted maximal effect). A digest of the protocol:
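Endogenous full-length ER-alpha in BG1-Luc-4E2 cells drives a stably integrated 4×ERE luciferase gene; compounds were tested against 17beta-estradiol over 21.5 h, with luminescence and multiplexed viability fluorescence recorded.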

The target in experiment [15] is Peroxisome proliferator-activated receptor gamma (Homo sapiens) (UniProt P37231). Description: qHTS assay to identify small molecule agonists of the peroxisome proliferator-activated receptor gamma (PPARg) signaling pathway (AID 743094; active means well fitted activation curve with a large enough effect in the signal ratio in the repeat runs, not every such curve was filed as active; the % refers to the signal ratio; further: on the % scale 0 is the no-effect control and ±100 the full control effect). An outline of the steps: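 Agonist activity was taken from a beta-lactamase reporter (FRET substrate, 1 h at room temperature) in HEK293H cells carrying a PPARg UAS-bla construct. Compounds in DMSO were incubated 17 h at 37C after a 5 h cell pre-incubation.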
Peroxisome proliferator-activated receptor gamma (Homo sapiens), sequence (P37231 whole entry, looked up): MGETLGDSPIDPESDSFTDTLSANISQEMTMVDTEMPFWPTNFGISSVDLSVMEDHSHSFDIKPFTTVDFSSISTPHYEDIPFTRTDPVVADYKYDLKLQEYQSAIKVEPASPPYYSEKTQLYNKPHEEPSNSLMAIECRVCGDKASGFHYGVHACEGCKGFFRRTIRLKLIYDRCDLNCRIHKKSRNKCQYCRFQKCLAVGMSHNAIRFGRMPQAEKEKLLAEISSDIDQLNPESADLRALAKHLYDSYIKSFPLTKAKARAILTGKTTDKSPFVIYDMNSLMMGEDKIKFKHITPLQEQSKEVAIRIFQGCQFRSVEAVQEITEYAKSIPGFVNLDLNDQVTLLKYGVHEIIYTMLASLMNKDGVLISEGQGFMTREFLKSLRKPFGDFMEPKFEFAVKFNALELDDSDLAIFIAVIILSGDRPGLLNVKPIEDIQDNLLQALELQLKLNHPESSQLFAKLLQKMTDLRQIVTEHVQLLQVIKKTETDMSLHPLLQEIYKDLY

Experiment [16] can be described thus: qHTS assay to identify small molecule antagonists of the retinoid-related orphan receptor gamma (ROR-gamma) signaling pathway - cell viability counter screen (AID 1159520). Further: nearly all actives have a fitted effect of over 50% in size. Further: potency means the concentration at half of the fitted maximal effect. An outline of the steps:
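Tet-on ROR gamma CHO cells (1,000/well) were plated 4 hr, given compounds in DMSO for 2 hr at 37 C, then induced with 1 uM final doxycycline for 16 hr. Viability was read as ATP by CellTiter-Glo luminescence after 30 min.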

The nature of experiment [17]: qHTS assay to identify small molecule agonists of the retinoic acid receptor (RAR) signaling pathway (AID 1159553). Further: on the % scale 0 is the no-effect control and ±100 the full control effect. An outline of the steps:
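Luminescence was measured 30 min after luciferase reagent addition at room temperature. Before that, C3RL4 reporter cells (1,000 per well, plated overnight) were treated with compound for 6 hr at 37 C and 5% CO2.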

Experiment [18] addresses Glucocorticoid receptor (Homo sapiens) (UniProt P04150). Put plainly: qHTS assay to identify small molecule antagonists of the glucocorticoid receptor (GR) signaling pathway (AID 720692; active means well fitted inhibition curve with a large enough effect in the signal ratio in the repeat runs, not every such curve was filed as active; the % refers to the signal ratio; further: potency means the concentration at half of the fitted maximal effect). A digest of the protocol:
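Inhibition of dexamethasone-driven (5 nM final) beta-lactamase expression was measured in GRE-reporter HeLa cells over 18 h at 37C. Fluorescence was read after 2 h with the B/G FRET substrate at room temperature.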

The target in experiment [19] is Peroxisome proliferator-activated receptor delta (Homo sapiens) (UniProt Q03181). Description: qHTS assay to identify small molecule agonists of the peroxisome proliferator-activated receptor delta (PPARd) signaling pathway (AID 743212; calls by dose curve; further: on the % scale 0 is the no-effect control and ±100 the full control effect). An outline of the steps:
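Cells expressing a UAS-driven beta-lactamase reporter (PPARd-bla HEK293H) were given test compounds after a 5 h settle and kept at 37 C. Reporter activity was then measured as FRET fluorescence using LiveBLAzer B/G substrate.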

Experiment [20] is described as follows: qHTS assay to identify small molecule antagonists of the peroxisome proliferator-activated receptor delta (PPARd) signaling pathway - cell viability counter screen (AID 743213). Further: nearly all actives have a fitted effect of over 50% in size. Further: potency means the concentration at half of the fitted maximal effect. A digest of the protocol:
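HEK293H cells with the PPARd UAS-bla reporter, co-treated 17 h at 37 C with compounds and L165041 (300 nM final), were lysed with CellTiter-Glo. Luminescence indicated viable cell content.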

Several values for one entry are separate records, joined by “and”; a condition that tells them apart may be missing. Equal entries are not always repeated. A number with no mark means an inactive call. Records with an inconclusive call do not appear. Activity calls are given as the source filed them. Unless noted, the call rests on the fitted dose curve; in most records, active means well fitted curve in the direction sought with a large enough effect in the repeat runs; inconclusive means weak or mixed curves; inactive means no such curve, though single readings can be large; an effect the other way counts as inactive or inconclusive.

Experimental findings from PubChem BioAssay (Tox21) are described below.

Bile acid receptor (Homo sapiens), sequence (Q96RI1 whole entry, looked up): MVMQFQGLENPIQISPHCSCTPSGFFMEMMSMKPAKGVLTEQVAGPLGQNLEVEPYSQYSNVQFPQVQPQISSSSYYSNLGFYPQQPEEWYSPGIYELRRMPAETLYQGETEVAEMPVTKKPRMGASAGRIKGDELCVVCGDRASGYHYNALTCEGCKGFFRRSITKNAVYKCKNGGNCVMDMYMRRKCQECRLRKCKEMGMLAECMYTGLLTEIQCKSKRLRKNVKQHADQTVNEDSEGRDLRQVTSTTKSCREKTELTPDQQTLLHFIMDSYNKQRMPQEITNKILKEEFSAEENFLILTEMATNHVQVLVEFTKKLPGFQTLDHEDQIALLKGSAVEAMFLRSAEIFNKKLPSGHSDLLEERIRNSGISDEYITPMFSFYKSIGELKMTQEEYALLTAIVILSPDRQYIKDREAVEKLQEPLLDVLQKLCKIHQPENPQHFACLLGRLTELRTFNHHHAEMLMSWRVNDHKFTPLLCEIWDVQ
Glucocorticoid receptor (Homo sapiens), sequence (P04150 whole entry, looked up): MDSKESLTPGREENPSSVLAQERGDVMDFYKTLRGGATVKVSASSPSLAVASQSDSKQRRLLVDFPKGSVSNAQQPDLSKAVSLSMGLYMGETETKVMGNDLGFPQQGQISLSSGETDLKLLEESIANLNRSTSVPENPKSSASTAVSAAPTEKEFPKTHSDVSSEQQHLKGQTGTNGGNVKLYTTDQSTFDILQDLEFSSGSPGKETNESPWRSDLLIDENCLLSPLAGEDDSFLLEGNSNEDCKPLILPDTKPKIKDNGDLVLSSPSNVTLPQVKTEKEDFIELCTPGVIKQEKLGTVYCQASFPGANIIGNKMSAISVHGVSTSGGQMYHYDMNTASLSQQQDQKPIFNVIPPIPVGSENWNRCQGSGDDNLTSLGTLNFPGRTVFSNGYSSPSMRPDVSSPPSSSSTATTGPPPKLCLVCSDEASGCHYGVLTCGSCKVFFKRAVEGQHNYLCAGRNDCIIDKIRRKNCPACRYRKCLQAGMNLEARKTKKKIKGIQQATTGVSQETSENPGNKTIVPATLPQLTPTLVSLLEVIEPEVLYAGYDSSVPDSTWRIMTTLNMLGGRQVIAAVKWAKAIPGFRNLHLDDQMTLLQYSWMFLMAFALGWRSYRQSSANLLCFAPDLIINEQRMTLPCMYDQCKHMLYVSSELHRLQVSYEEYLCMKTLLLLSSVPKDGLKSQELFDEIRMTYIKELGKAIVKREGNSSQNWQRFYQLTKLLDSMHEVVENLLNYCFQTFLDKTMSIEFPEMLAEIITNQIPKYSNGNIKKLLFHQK
Peroxisome proliferator-activated receptor delta (Homo sapiens), sequence (Q03181 whole entry, looked up): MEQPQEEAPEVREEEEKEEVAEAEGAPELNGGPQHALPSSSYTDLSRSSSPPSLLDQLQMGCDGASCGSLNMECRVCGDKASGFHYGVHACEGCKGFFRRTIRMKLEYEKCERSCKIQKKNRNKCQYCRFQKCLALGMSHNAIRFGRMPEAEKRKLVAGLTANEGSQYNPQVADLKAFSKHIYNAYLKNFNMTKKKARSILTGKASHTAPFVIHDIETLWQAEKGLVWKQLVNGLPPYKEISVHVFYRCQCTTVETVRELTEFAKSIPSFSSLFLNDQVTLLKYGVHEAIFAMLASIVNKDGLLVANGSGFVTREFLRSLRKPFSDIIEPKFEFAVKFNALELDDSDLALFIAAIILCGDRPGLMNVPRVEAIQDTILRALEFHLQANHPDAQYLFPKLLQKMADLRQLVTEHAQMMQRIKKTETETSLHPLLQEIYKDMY
Vitamin D3 receptor (Homo sapiens), sequence (P11473 whole entry, looked up): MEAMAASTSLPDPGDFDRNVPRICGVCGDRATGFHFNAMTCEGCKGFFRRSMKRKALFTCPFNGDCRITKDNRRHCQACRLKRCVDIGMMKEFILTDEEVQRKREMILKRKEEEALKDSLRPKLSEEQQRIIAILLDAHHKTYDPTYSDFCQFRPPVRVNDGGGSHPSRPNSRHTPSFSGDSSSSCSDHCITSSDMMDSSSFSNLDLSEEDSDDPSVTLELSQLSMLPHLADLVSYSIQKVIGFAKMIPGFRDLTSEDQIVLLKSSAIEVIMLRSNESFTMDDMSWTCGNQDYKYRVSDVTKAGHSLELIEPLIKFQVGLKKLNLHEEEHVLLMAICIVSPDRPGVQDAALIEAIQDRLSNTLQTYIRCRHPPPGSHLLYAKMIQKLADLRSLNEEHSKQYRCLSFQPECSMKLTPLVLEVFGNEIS

Consider `CCCCC(CC)COC(=O)c1ccc(C(=O)OCC(CC)CCCC)cc1` (stereo not drawn), for which the compound was classed as inactive in experiment [1].

For the compound `Cc1nnc2n1-c1sc(CCc3ccc(CC(C)C)cc3)cc1C(c1ccccc1Cl)=NC2C` (stereo not drawn), the Potency result in experiment [2] and in [4] was “inactive” throughout. Besides, the Potency in experiment [3] is 23.9 µM (active); in [5] it was 29.8 µM [setting not given] (active); in [6] it was 29.8 µM (active); in experiment [7], 23.9 µM (active).

With `C=CC(=O)OCCCC`, the Potency result in experiment [8] was “inactive”.

For `Nc1ccc([N+](=O)[O-])cc1`, the Potency in experiment [9] was 54.5 µM (active). Moreover, the Potency result in experiment [10], in experiment [11] and in [12] was “inactive” in each case. The call in experiment [13] was inactive.

Take `O=[N+]([O-])c1c(Cl)c(Cl)cc(Cl)c1Cl`: the Potency entry in experiment [9], in experiment [12], in [14], in [15] and in experiment [16] was “inactive” each time. The call in experiment [17] was inactive.

`ClC(Cl)=C(c1ccc(Cl)cc1)c1ccccc1Cl`: the Potency result in [16] is “inactive”.

For `Cc1cc(C(C)(C)c2ccc(O)c(C)c2)ccc1O`, the figures for the Potency in [18] and in [5] were 13.1 µM (active) and 37 µM (active), respectively. Also, the Potency entry in [3], in [11] and in experiment [12] was “inactive” each time. For the same compound, the call in [19], in [1] and in [13] was inactive.

In the case of `Cc1ccc(N(SC(F)(Cl)Cl)S(=O)(=O)N(C)C)cc1`, the Potency entry in experiment [3] and in [11] was “inactive” in each case. Also, the Potency in experiment [4] was 48.6 µM (active); in experiment [5], 7.76 µM (active); in experiment [20], 13.8 µM (active); in experiment [16] it was 6.11 µM (active).

Consider `COc1cc(OC)c(OC)cc1C=O`, for which the Potency entry in experiment [2], in experiment [10], in experiment [11], in experiment [14] and in experiment [20] was “inactive” in each case.

`c1ccc2c(c1)Sc1ccccc1N2CC1CN2CCC1CC2` (stereo not drawn): the Potency entry in experiment [2], in experiment [10] and in experiment [3] was “inactive” throughout. Also, the Potency in experiment [18] is 21.3 µM (active); in experiment [5] it was 26.6 µM (active); in experiment [20], 9.44 µM (active); in experiment [8], 11.9 µM (active); in experiment [7], 21.3 µM (active).

For the compound `Cc1ccc2nc3sc(=O)sc3nc2c1`, the activity, negative = cytotoxicity in [16] was -10.1% [at 19 µM].

`O=C1C(I)=CC(=C(c2cc(I)c(O)c(I)c2)c2ccccc2C(=O)O)C=C1I`: the Potency result in experiment [2], in experiment [12], in [14], in [20], in [8] and in [7] was “inactive” throughout. The Potency entry in experiment [16] is “inactive”. The Potency in [18] is 16.9 µM (active) and 8.49 µM (active). Moreover, the compound was called inactive in [19], in experiment [13] and in [17].

Consider `OCC(c1ccc(Cl)cc1)c1ccc(Cl)cc1`, for which the Potency in experiment [14] was 68.6 µM (active); in [7], 54.9 µM (active). Further, the Potency entry in experiment [4], in experiment [15] and in [6] was “inactive” each time. Moreover, the call in experiment [1] and in experiment [13] was inactive.

With `O=C(Nc1ccccc1-c1ccc(Cl)cc1)c1cccnc1Cl`, the Potency result in experiment [9], in experiment [10], in experiment [12], in [14], in experiment [4] and in experiment [15] was “inactive” throughout. Also, the call in experiment [17] was inactive.
